Here are results for 58 compounds from PubChem BioAssay AID1508615 (Milbrandt Lab, Department of Genetics, Washington …, 2020).

About 20 (1%) of roughly 1,600 compounds were called active. The entries come from a sample that favours actives as a whole. Values without a mark were called inactive.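 The calls were made as follows: active = ratio of uncleaved NAD to its breakdown product ADP-ribose above 4, meaning the enzyme was inhibited; inactive = the rest.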

In the test the target is NAD(+) hydrolase SARM1 (Homo sapiens) (UniProt Q6SZW1). The test is described as follows: SARM1 TIR NADase inhibitors by HPLC, primary screen, cell lysate, HPLC readout (AID 1508615).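 Also: substrate NAD at 5 µM with 60 min at 37 °C.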 The settings on record: HEK293T SAM-TIR lysate, at 5 µM, active compounds read high.
Sequence of NAD(+) hydrolase SARM1 (Homo sapiens) (Q6SZW1 whole entry, looked up): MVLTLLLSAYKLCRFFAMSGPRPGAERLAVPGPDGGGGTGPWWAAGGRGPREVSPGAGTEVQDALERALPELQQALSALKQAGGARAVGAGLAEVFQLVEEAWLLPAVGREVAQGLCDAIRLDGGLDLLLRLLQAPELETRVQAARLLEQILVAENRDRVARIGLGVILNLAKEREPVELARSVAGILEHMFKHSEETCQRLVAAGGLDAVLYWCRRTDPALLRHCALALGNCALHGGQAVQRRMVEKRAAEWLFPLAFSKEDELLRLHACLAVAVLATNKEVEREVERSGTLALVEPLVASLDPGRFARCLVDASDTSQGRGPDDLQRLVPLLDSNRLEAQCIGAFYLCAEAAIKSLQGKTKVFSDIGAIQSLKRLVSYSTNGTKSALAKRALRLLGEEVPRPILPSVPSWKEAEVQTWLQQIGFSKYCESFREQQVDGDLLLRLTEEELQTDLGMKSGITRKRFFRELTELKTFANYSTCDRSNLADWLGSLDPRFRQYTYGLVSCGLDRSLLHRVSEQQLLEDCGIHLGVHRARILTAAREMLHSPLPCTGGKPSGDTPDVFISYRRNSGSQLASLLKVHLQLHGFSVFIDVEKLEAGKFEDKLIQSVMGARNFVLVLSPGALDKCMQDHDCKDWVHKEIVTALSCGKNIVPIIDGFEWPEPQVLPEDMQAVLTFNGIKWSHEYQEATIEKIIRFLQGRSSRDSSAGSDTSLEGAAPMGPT
Take `CC1=C(C#N)C(C)(C)C(C#N)=C(C)N1`: the NAD/ADPR ratio was 3.

Regarding `CC(=O)c1cc(O)c2ccccc2c1O`, the NAD/ADPR ratio is 10.2 (active).

As for `O=C(O)C(c1ccccc1)C1(O)CCCCC1` (stereo not drawn), the NAD/ADPR ratio is 3.

`CCCc1cc(=O)oc2c3c(c4c(c12)OC(C)(C)C=C4)OC(C)C(C)C3O` (stereo not drawn): the NAD/ADPR ratio is 3.

For the compound `S=c1cn[nH]c2ccccc12`, the NAD/ADPR ratio was 3.

For the compound `CCC(CO)Nc1nc2ccc(Cl)cc2c2ccccc12` (stereo not drawn), the NAD/ADPR ratio is 3.

On to `CCOc1ccc(NC(=O)C2CCCN(C)C2)cc1` (stereo not drawn), for which the NAD/ADPR ratio was 11.2 (active).

In the case of `c1cncc(-c2nc3ccccc3s2)c1`, the NAD/ADPR ratio was 3.

`CCOc1nc(OCC)c2cnn(C)c2n1`: the NAD/ADPR ratio was 3.

On to `CC12CCC(C(=Nc3ccc(N=C4C(=O)C5(C)CCC4C5(C)C)cc3)C1=O)C2(C)C`, for which the NAD/ADPR ratio was 3.

As to `CS/C(=C\c1ccc(C(=O)c2ccc(C)cc2)n1C)S(C)=O` (stereo not drawn), the NAD/ADPR ratio is 3.

Regarding `CC(=O)[C@@]1(O)C(C)CC2C3C=C(C)C4=Cc5c(cnn5-c5ccccc5)C[C@]4(C)C3C(O)C[C@@]21C` (stereo partly drawn), the NAD/ADPR ratio was 3.

As for `Cc1cc(O)c(-c2cc(O)c(C)cc2O)cc1O`, the NAD/ADPR ratio was 5.8 (active).

With `NC(=S)Nc1cccc(Cl)c1`, the NAD/ADPR ratio was 3.

On to `NC(N)=Nc1nc2ccc([N+](=O)[O-])cc2[nH]1`, for which the NAD/ADPR ratio was 3.

`CC(C)(c1cc(Cl)c(O)c(CN2CCOCC2)c1)c1cc(Cl)c(O)c(CN2CCOCC2)c1`: the NAD/ADPR ratio was 3.

Consider `CC(=O)Nc1ccc(Cc2nc3c([nH]2)c(=O)n(C)c(=O)n3C)cc1`, for which the NAD/ADPR ratio is 3.

As to `N/C(CC(=O)Nc1cc(C(F)(F)F)ccc1Cl)=N\O`, the NAD/ADPR ratio was 3.

Take `Nc1nc(Cl)cc(Nc2ccccc2Cl)n1`: the NAD/ADPR ratio is 3.

With `Nc1nc(=S)c2ncn(C3CCCC3)c2[nH]1`, the NAD/ADPR ratio was 3.

Consider `CCCCOc1nc2c(c(=O)n(C)c(=O)n2C)n1C`, for which the NAD/ADPR ratio is 3.

Consider `CC1=C(c2ccccc2)C=NNCC1=O`, for which the NAD/ADPR ratio was 3.

Consider `C#CCSc1nnnn1-c1ccc(Br)c(C)c1`, for which the NAD/ADPR ratio is 3.

Consider `Clc1ccc(-c2n[nH]c3c2Cc2ccccc2-3)cc1Cl`, for which the NAD/ADPR ratio is 3.

For the compound `CCCCCC(=O)N1CCCC1`, the NAD/ADPR ratio was 3.

Consider `C#CCOCC1CN(c2ccccc2)C(=O)O1` (stereo not drawn), for which the NAD/ADPR ratio was 3.

Consider `COc1cc(CCC(=O)O)on1`, for which the NAD/ADPR ratio was 3.

As for `Cn1cnc([N+](=O)[O-])c1Sc1ncn[nH]1`, the NAD/ADPR ratio is 3.

`Cc1cnc2cc(Cl)ccc2c1SCC(=O)O`: the NAD/ADPR ratio was 3.

In the case of `CC1(C)SC(C)(C)N(C=O)C1C(=O)O` (stereo not drawn), the NAD/ADPR ratio was 3.

Turning to `O=[N+]([O-])c1ccc(NN=C(c2ccccc2)c2ccccc2)nc1`, the NAD/ADPR ratio is 2.8.

On to `Cn1c(=O)c2c(nc(N3CCOCC3)n2C)n(C)c1=O`, for which the NAD/ADPR ratio is 3.

In the case of `CN(C)CC1C2CCC(C2)C1O` (stereo not drawn), the NAD/ADPR ratio was 3.

On to `Cn1c(=O)c2[nH]c(COc3ccc(C(C)(C)C)cc3)nc2n(C)c1=O`, for which the NAD/ADPR ratio was 3.

In the case of `NC(=O)SCC(=O)Nc1ccccc1C(=O)O`, the NAD/ADPR ratio is 3.

On to `O=[N+]([O-])c1cc2cccnc2c2ncccc12`, for which the NAD/ADPR ratio is 3.

For the compound `Oc1ccc2ccc3[nH]cnc3c2c1`, the NAD/ADPR ratio is 3.

`Cc1ccc(N=Nc2c(N)nn(-c3ccccc3)c2N)cc1`: the NAD/ADPR ratio was 3.

On to `S=c1c2[nH]cnc2ncn1CCSc1ncnc2nc[nH]c12`, for which the NAD/ADPR ratio was 3.

Turning to `COC1CC(C)C(OC)c2cc(O)cc(c2O)NC(=O)/C(C)=C/C=C\C(C)C(OC(N)=O)/C(C)=C\C(C)C1OC` (stereo not drawn), the NAD/ADPR ratio is 3.

In the case of `C=CCNC(=S)Nc1cccc([N+](=O)[O-])c1`, the NAD/ADPR ratio was 3.

In the case of `CC(C)(NC(=O)c1cc(Cl)c2ccccc2c1O)C(=O)O`, the NAD/ADPR ratio is 3.

With `CCN(CC)CCNC(=O)c1ccc(NCN2C(=O)NC(c3ccccc3)(c3ccccc3)C2=O)cc1`, the NAD/ADPR ratio was 3.

Consider `CNc1ncn(-c2c(C)cccc2C)c(=O)n1`, for which the NAD/ADPR ratio is 3.

With `Oc1cc(CNC2CCCCC2)c(O)cc1CNC1CCCCC1`, the NAD/ADPR ratio was 10.8 (active).

In the case of `Cc1cc2cc3c(=O)[nH]c(=O)cc-3n(CC(O)C(O)C(O)CO)c2cc1C` (stereo not drawn), the NAD/ADPR ratio was 3.3.

Take `O=c1cc(CO)[nH]nc1CO`: the NAD/ADPR ratio was 3.

With `COc1cc(/C=N/Nc2nc3c([nH]2)c(=O)n(C)c(=O)n3C)ccc1O`, the NAD/ADPR ratio was 3.

As for `CCOC(=O)/C(C#N)=C/c1cccc(C)c1`, the NAD/ADPR ratio is 3.

For `Clc1nc2nc3n(c2nc1Cl)CCC3`, the NAD/ADPR ratio is 3.

In the case of `COc1cc2c(O)cc(C(=O)O)c(-c3cc(OC)c(OC)c(OC)c3)c2cc1OC`, the NAD/ADPR ratio was 3.

In the case of `CCOC(=O)/C(C#N)=C/c1c[nH]c2ccccc12`, the NAD/ADPR ratio is 3.

In the case of `O=C(Nc1ccc(Cl)c([N+](=O)[O-])c1)Nc1nc2ccccc2s1`, the NAD/ADPR ratio was 3.

Turning to `Cc1nc(N)nc(Nc2ccc(C#N)cc2)c1Br`, the NAD/ADPR ratio is 3.

Regarding `COc1ccc(C(=S)N2CCN(c3ccccc3Cl)CC2)cc1OC`, the NAD/ADPR ratio is 3.

`CCCCCn1cnc2c(=S)nc(N)[nH]c21`: the NAD/ADPR ratio is 3.

As for `[O-]/[N+](=C\c1ccccc1)CC1(O)CCCCC1`, the NAD/ADPR ratio is 3.

Take `Cc1nc(N)[nH]c(=O)c1CCCNc1ccc(CCC2(CCl)OCCO2)cc1`: the NAD/ADPR ratio was 3.
